Hits are enriched below; roughly 7.4% of the tested compounds scored in any of these assays.
HEK293 tox – Cytotoxic Profiling in HEK 293 Cell Line of Diverse Libraries Using Quantitative High-Throughput Screening | HEK 293 viability, ATP luminescence (CellTiter-Glo), 48-72 h | Potency, µM (titrated, usually from 115 µM), for inactives: at the highest dose activity change, negative = cytotoxicity, hits mostly inhibitors | 94,000 compounds, 6.6% hits | AID 1345083, 2018; also: nearly all actives have a fitted effect of over 60% in size
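250 HEK 293 cells/well; compound by pintool; incubated 48 or 72 hr at 37 degree Celsius; CellTiter-Glo added, 10 min RT, luminescence imaged.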
hNpr1 antagonist – Natriuretic polypeptide receptor (hNpr1) antagonism - Primary qHTS | Potency, µM (series often up to 46.3 µM), without a hit: at the highest dose activity change, negative = inhibition, most hits filed as inhibitors | 76,000 compounds, 1.6% hits | HEK293 hNpr1 GloSensor cGMP, ANP-stimulated luminescence | Atrial natriuretic peptide receptor 1 (Homo sapiens), P16066; calls by dose curve; also: nearly all actives have a fitted effect of over 60% in size
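HEK293 cells stably expressing human Npr1 and cGMP GloSensor pGS-40F, loaded 2 h with 2% GloSensor reagent, given compound 30 min at room temperature. Luminescence read before and 20 min after 0.1 nM hNppA.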
Luciferase inh – Firefly luciferase inhibition profiling of diverse chemical library using quantitative high-throughput screening | 76,000 compounds, 2.5% hits | purified P. pyralis luciferase, luminescence, biochemical | Potency, µM (series often up to 115 µM), most hits filed as inhibitors | Luciferin 4-monooxygenase (Photinus pyralis), P08659; also: nearly all actives have a fitted effect of over 65% in size
Target sequence (P08659 whole entry, looked up): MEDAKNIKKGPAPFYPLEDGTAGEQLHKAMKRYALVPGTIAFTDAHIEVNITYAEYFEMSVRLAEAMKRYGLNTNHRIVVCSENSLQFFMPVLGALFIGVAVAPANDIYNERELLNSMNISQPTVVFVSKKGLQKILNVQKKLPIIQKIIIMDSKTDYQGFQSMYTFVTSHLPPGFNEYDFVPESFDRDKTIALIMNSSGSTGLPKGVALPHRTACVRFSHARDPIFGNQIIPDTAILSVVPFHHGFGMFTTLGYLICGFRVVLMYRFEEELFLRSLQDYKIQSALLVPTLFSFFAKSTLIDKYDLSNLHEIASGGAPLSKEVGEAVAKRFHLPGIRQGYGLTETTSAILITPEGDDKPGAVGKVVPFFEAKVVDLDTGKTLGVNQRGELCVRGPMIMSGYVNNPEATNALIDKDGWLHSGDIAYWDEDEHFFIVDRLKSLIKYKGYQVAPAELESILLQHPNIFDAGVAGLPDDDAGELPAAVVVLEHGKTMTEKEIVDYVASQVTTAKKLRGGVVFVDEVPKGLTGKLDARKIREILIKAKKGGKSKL
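Purified P. pyralis luciferase (10nM final) in 50mM Tris acetate pH 7.5, 10mM Mg acetate, 0.01% Tween-20, 0.05% BSA with 10uM D-luciferin and 10uM ATP. Compounds titrated qHTS. Luminescence imaged on CCD.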
NIH3T3 tox – Cytotoxic Profiling in NIH 3T3 Cell Line of Diverse Libraries Using Quantitative High-Throughput Screening; NIH 3T3 viability, CellTiter-Glo ATP luminescence, 48-72 h; Potency, µM (titrated, usually from 96.7 µM), without a hit: at the highest dose activity change, negative = cytotoxicity, actives largely listed as inhibitors; 94,000 compounds, 4.3% hits; AID 1345082, 2018; also: nearly all actives have a fitted effect of over 55% in size
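Luminescent ATP readout (CellTiter-Glo, 10 min RT) after 48 or 72 hr compound exposure of NIH 3T3 cells seeded at 400 cells/well in 1536-well format; quantitative HTS.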
SNCA expr inh – Primary qHTS assay for inhibitors of alpha-synuclein gene (SNCA) expression; Potency, µM (highest dose often 57.2 µM), for the others: at the highest dose activity change, negative = inhibition, most hits filed as inhibitors; HEK-293 SNCA-luciferase knock-in, luminescence, 24 h; 140,000 compounds, 0.17% hits;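 also: plate controls were DMSO cells for no effect and cell-free wells for full effect; nearly all actives have a fitted effect of over 45% in size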
HEK293 viab – GF-AFC viability counterscreen for inhibitors of alpha-synuclein gene (SNCA) expression; 150,000 compounds, 0.12% hits; AID 1671193, 2021; HEK-293-SNCA-luc viability, GF-AFC fluorescence, 24 h; Potency, µM (highest dose often 57.1 µM), inactives show at the top dose activity change, negative = cytotoxicity, actives largely listed as cytotoxic;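 also: 0% = DMSO-treated cells and -100% = medium-only wells without cells; nearly all actives have a fitted effect of over 30% in size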
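HEK-293-SNCA-luc cells (1500/well) plated 24 h, then exposed 24 h to a dilution series; GF-AFC added 30 min at 37C, fluorescence 405/540 nm; normalised to medium-only and DMSO wells, Hill fit.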
Numbers without * were called inactive; [ ] = another dose, or the depositor's remark. Unless noted, calls follow the shape of the dose curve; as a rule, active = well fitted curve in the direction sought with a large enough effect; inconclusive = small, poorly fitted or top-dose-only effect, or another doubt; inactive = no such curve, though single readings can be large; an effect the other way counts as inactive or inconclusive. Unless noted, % is scaled to controls: 0 for no effect and ±100 for the full control effect; potency is read from the fitted curve at half-maximal effect.

For O=C(NCc1cccc(F)c1)c1nc2c(o1)CCN(Cc1cccc(F)c1F)CC2 the results were HEK293 tox 50µM*, hNpr1 antagonist inconclusive, Luciferase inh inactive, NIH3T3 tox 45µM*, SNCA expr inh 4%[87.6 µM] and HEK293 viab 3%[87.6 µM].
For Cc1cc2nc(CO[C@H]3CN(Cc4ccc(C(=O)O)cc4)C[C@H]3F)[nH]c2cc1C the results were HEK293 tox -8%[172 µM], hNpr1 antagonist -3%[70.6 µM], Luciferase inh 22µM*, NIH3T3 tox -1%[174 µM], SNCA expr inh 9%[87.6 µM] and HEK293 viab 2%[87.6 µM].
Screening Cc1cc(C2CC(C(=O)NCCc3ccccc3)CN(C(=O)NC(C)C)C2)ccc1F (stereo not given) returned HEK293 tox 40µM*, hNpr1 antagonist 3%, Luciferase inh inactive, NIH3T3 tox inconclusive, SNCA expr inh 19% and HEK293 viab 0%.
Screening CCc1nc(-c2ccc(OC3CCN(S(=O)(=O)c4cn(C)cn4)C3)cc2)no1 (stereo not given) returned HEK293 tox inconclusive, hNpr1 antagonist -5%, Luciferase inh inactive, NIH3T3 tox -8%, SNCA expr inh -29% and HEK293 viab -13%.
O=C1NC(=NC2CCCCC2)C2(CCN(CC3CCCCC3)C2)N1c1cc(F)cc(F)c1 (stereo not given) was read as HEK293 tox 32µM*, NIH3T3 tox 32µM*, SNCA expr inh inconclusive and HEK293 viab -12%.
For CC(=O)Nc1ccc(CN2CCC3(CC2)CC(c2cccnc2)=NO3)cc1 the results were HEK293 tox -20%, hNpr1 antagonist -13%, Luciferase inh inactive, NIH3T3 tox 5%, SNCA expr inh inconclusive and HEK293 viab -21%.
`COCCN1CCC(N2CCN(C(=O)C3CCCC3)CC2)C1=O` (stereo not given) gave HEK293 tox 1%, hNpr1 antagonist 2%, Luciferase inh inactive, NIH3T3 tox -2%, SNCA expr inh -5% and HEK293 viab 2%.
COc1cccc(C(=O)NCC2(COc3cnccn3)C[C@@H](O)[C@@H](O)C2)c1 (stereo not given in full) was read as HEK293 tox -3%[172 µM], hNpr1 antagonist 1%[70.6 µM], Luciferase inh inactive, NIH3T3 tox -1%[174 µM], SNCA expr inh -5%[87.6 µM] and HEK293 viab 0%[87.6 µM].
`CC(C)c1noc([C@@H]2Cc3nc[nH]c3CN2C(=O)Nc2ccc(Cl)cc2)n1` gave HEK293 tox 100µM*, hNpr1 antagonist -3%[70.6 µM], Luciferase inh inactive, NIH3T3 tox 89µM*, SNCA expr inh 28%[87.6 µM] and HEK293 viab 1%[87.6 µM].
`CN1c2cc(C(=O)Nc3cccc(OC(F)(F)F)c3)ccc2C(=O)N2CCCC21` (stereo not given) gave HEK293 tox inconclusive, hNpr1 antagonist -5%, Luciferase inh inactive, NIH3T3 tox 35µM*, SNCA expr inh 10% and HEK293 viab -3%[12.5 µM].
Screening COc1cccc(CN(C(=O)CC(C)(C)C)[C@H]2C[C@H](C(=O)N3CCNCC3)N(Cc3ccc4c(c3)OCO4)C2)c1 returned HEK293 viab -33%.
OCCN1CCN(c2ncnc3c2cnn3-c2cccc(Cl)c2)CC1 was read as SNCA expr inh 141% and HEK293 viab -6%.
`CC(=O)N1CCC(C(=O)N2CCCN(c3cc(-c4ccc(Cl)cc4)[nH]n3)CC2)CC1` gave HEK293 tox 1%, hNpr1 antagonist -3%, Luciferase inh inactive, NIH3T3 tox -12%, SNCA expr inh 14% and HEK293 viab -2%.
`Cc1ccc(-n2cc(CN3CCN4CCCC4C3)c(-c3cccc(C)c3)n2)cc1` (stereo not given) gave HEK293 tox 28µM*, hNpr1 antagonist -3%, Luciferase inh inconclusive, NIH3T3 tox 25µM*, SNCA expr inh 0% and HEK293 viab -7%.
`CCCCOc1ccc(CN2C[C@@H]3C(=O)N(C)C(=O)[C@@H]3C2)cc1` gave HEK293 tox inconclusive, hNpr1 antagonist -21%, Luciferase inh 28µM*, NIH3T3 tox -8%, SNCA expr inh 44% and HEK293 viab 1%.
`CCOC(=O)N1CC(CN2C(=O)c3c(c(C)nn3-c3ccccc3)C2C2CC2)C1` (stereo not given) gave HEK293 tox 35µM* and NIH3T3 tox 40µM*.
Screening COCCNC(=O)CCCN1C(=O)COc2ccc(C(=O)COc3ccc(C)cc3OC)cc21 returned HEK293 tox -22%, hNpr1 antagonist -8%, Luciferase inh inactive, NIH3T3 tox -30%, SNCA expr inh inconclusive and HEK293 viab -22%.
For O=C(Nc1ccc(Oc2ccccc2)cc1)N[C@H]1CO[C@H]2[C@@H]1OC[C@H]2OC(=O)Nc1cccc2ccccc12 the results were HEK293 tox 18µM*, hNpr1 antagonist inconclusive, Luciferase inh inactive, NIH3T3 tox inconclusive, SNCA expr inh inconclusive and HEK293 viab -25%.
COc1ccc(-c2cc(N3CCCC(NC(=O)c4cc(Cl)ccc4F)C3)n[nH]2)cc1 (stereo not given) was read as HEK293 tox inconclusive, hNpr1 antagonist -19%, Luciferase inh inactive, NIH3T3 tox inconclusive, SNCA expr inh 11% and HEK293 viab -11%.
O=C(c1cccc2[nH]ccc12)N1CCC(n2cc(-c3nc(-c4ccccc4)no3)nn2)C1 (stereo not given) was read as HEK293 tox inconclusive, hNpr1 antagonist 11µM*, Luciferase inh inconclusive, NIH3T3 tox inconclusive, SNCA expr inh 6% and HEK293 viab -27%.
CC(=O)N1CCN(c2nc3c(s2)CC(C(=O)NCc2cccc(Cl)c2)CC3)CC1 (stereo not given) was read as HEK293 tox inconclusive, hNpr1 antagonist -10%, Luciferase inh inactive, NIH3T3 tox -31%, SNCA expr inh -7% and HEK293 viab 0%.
`CCOC(=O)N1CCN(Cc2nc(-c3ccc(C)s3)oc2C)CC1` gave HEK293 tox inconclusive, hNpr1 antagonist 1%, Luciferase inh inactive, NIH3T3 tox inconclusive, SNCA expr inh -24% and HEK293 viab -18%.
Screening COc1ccc(CN2CCCC3(C2)C(=NC2CCCCC2)NC(=O)N3c2cccc(OC)c2)cc1 (stereo not given) returned HEK293 tox inconclusive, NIH3T3 tox inconclusive, SNCA expr inh inconclusive and HEK293 viab -9%.
`COc1ccc(-c2[nH]nc3ncc(-c4ccc(C)cc4)nc23)cc1F` gave HEK293 tox 45µM*, hNpr1 antagonist -4%[70.6 µM], Luciferase inh inactive, NIH3T3 tox 40µM*, SNCA expr inh inconclusive and HEK293 viab 0%[87.6 µM].

Compound activity from PubChem.
